In PubChem BioAssay (Tox21) one finds Potency and viability change, negative = cytotoxic data, which are given here for 40 compounds.

Inconclusive results are not listed. Entries that show only a call come without a potency. Activity calls are given as the source filed them. Calls follow the shape of the dose curve; as a rule, active = well fitted cell-killing curve with a large enough effect in the repeat runs; inconclusive = weak or mixed curves, or effect the other way; inactive = flat fitted curve, though single readings scatter.

This assay is described as follows: cAMP Responsive Elements (CRE) small molecule antagonists, cell-based qHTS assay: qHTS cell viability counter screen (AID 2060913). Also: nearly all actives have a fitted effect of over 40% in size. Particulars: CRE-bla HEK293T viability, CellTiter-Glo luminescence, 5 h; series mostly up to 92.4 µM. An excerpt: U.S. Tox21 Program National Center for Advancing Translational Sciences [NCATS] Division of Preclinical Innovation [DPI] U.S. Environmental Protection Agency [EPA] National Institutes of Environmental Health Sciences [NIEHS] National Toxicology Program [NTP] U.S. Food and Drug Administration [FDA] Tox21 Assay Overview: CREB (cyclic-AMP Responsive Element Binding Protein) is a cellular transcription factor. It binds to certain DNA sequences called cAMP Responsive Elements (CRE) and regulates the transcription of the genes. […] This cell line can be used to find agonists/antagonists of the cyclic AMP signaling pathway. The activation of the report gene under culture conditions can be detected by fluorescence intensity. This cell line has been used to screen the Tox21 10K compound library to identify agonists that induce oxidative stress. The cytotoxicity of the Tox21 compound library against the CRE-bla cell line was tested in parallel by measuring the cell viability using CellTiter-Glo assay (Promega, Madison, WI) in the same wells.
Tox21 Assay Protocol Summary: CRE-bla Hek 293T cells were suspended in assay medium (DMEM containing 10% dialyzed FBS, 0.1 mM NEAA, 1 mM sodium pyruvate and 25 mM HEPES) and dispensed at 2,000 cells/4 uL /well into 1536-well black wall/clear bottom plates using a Multidrop Combi (ThermoFisher Scientific, Waltham, MA) dispenser. After the assay plates were incubated at 37 C/5% CO2 for 18 hrs, 23 nL of compounds dissolved in DMSO, positive controls or DMSO only was transferred to the assay plate by a pintool workstation (Kalypsys, San Diego, CA), followed by addition of 1 uL of 1.25uM NKH477 (0.25 uM as final concentration) in assay medium using a Flying Reagent Dispenser (Aurora Discovery, San Diego, CA). The plates were incubated at 37 C and 5% CO2 for 3 hrs. Then 1 uL of LiveBLAzer B/G FRET substrate (Invitrogen, Carlsbad, CA) was added to each well using Bioraptr Flying Reagent Dispenser (FRD, Aurora Discovery, San Diego, CA). The plates were incubated at room temperature for 2 h, then fluorescence intensities were measured using an Envision plate reader (PerkinElmer, Shelton, CT) at Excitation 405nm, Emission 460nm and 530nm. The % activity was determined from the ratio of 460nm/530nm. For cell viability readout that measures cytotoxicity, 4 uL /well of CellTiter-Glo reagent was added into the assay plates using Bioraptr FRD. After 30 min incubation at room temperature, the luminescence intensity in the assay plates was measured using a ViewLux (PerkinElmer, Shelton, CT) plate reader.
For orientation: In qHTS, concentration-response curves come from the screen itself.
On to `CCCCCCOc1ccc(N)cc1`, for which the Potency entry was “inactive”. Same read-out and setting: then `CCOC(=O)c1cccc(N)c1`, with “inactive”. In the case of `CN(C(=O)c1c(O)c2ccccc2n(C)c1=O)c1ccccc1`, the Potency result was “inactive”. Same read-out and setting: under `Nc1cc([N+](=O)[O-])ccc1O` stands “inactive”; under `CC(C)CC(=O)C1C(=O)c2ccccc2C1=O`, “inactive”; under `CC(=O)CCc1ccc(OC(C)=O)cc1`, “inactive”.

Take `CCN(CC#N)c1cccc(C)c1`: the Potency entry was “inactive”.

Consider `CCOC(=O)[C@@](C)(N)Cc1ccc(O)c(O)c1`, for which the Potency result was “inactive”. On to `CC(C)Cc1ccc(CC(=O)O)cc1`, for which the Potency entry was “inactive”. As for `O=C(O)c1ccccc1C(=O)Nc1ccc(S(=O)(=O)Nc2nccs2)cc1`, the Potency result was “inactive”. Turning to `CC1CCc2c(N3CCC(O)CC3)c(F)cc3c(=O)c(C(=O)O)cn1c23` (stereo not given), the Potency result was “inactive”.

Regarding `CCCCCCCCCCCCCCCC(=O)OC`, the viability change, negative = cytotoxic was 14.8% [at 18.9 µM] (inactive).

For the compound `Cc1ccc(S(=O)(=O)NC(=O)NN2CC3CCCC3C2)cc1` (stereo not given), the Potency result is “inactive”.

For the compound `CC(C)c1nnc2ccc(-c3ocnc3-c3cc(F)ccc3F)cn12`, the Potency result is “inactive”. In the case of `CCCCOCCCC`, the Potency entry is “inactive”. On the same count and under the same terms, then `CC(C)C[C@@H]1[C@H](c2ccccc2)OC(=O)N1CCCN1CCCCCC1`, with “inactive”. Regarding `O=C(O)CO`, the Potency result was “inactive”.

As to `O=S(=O)(O)c1ccccc1`, the Potency result is “inactive”.

As to `CCN(C)C(=O)Oc1cccc([C@H](C)N(C)C)c1`, the Potency entry is “inactive”.

`ClC1=C(Cl)C(Cl)(Cl)C(Cl)=C1Cl`: the Potency entry is “inactive”.

With `CC(C)c1c(C(=O)Nc2ccccc2)c(-c2ccccc2)c(-c2ccc(F)cc2)n1CC[C@@H](O)C[C@@H](O)CC(=O)O`, the Potency result is “inactive”. Consider `CN1CCN(C2=Nc3ccccc3Sc3ccc(Cl)cc32)CC1`, for which the Potency entry was “inactive”. As for `CC(C)COC(=O)c1ccc(N)cc1`, the Potency result is “inactive”. In the case of `CN(C)CCCN(C)CCCN(C)C`, the Potency result is “inactive”. Take `COc1ccc2[nH]cc(CCNC(C)=O)c2c1`: the Potency result was “inactive”. On the same count and under the same terms, under `COc1cccc(OC)c1C(=O)O` stands “inactive”. In the case of `O=Nc1ccc(NO)cc1`, the Potency result is “inactive”. Turning to `CN(C)CCCN`, the Potency entry is “inactive”.

Regarding `CCCCCCC(C)(C)S`, the Potency entry was “inactive”.

For `CCN(CC)CCCN(c1ccccc1)C1Cc2ccccc2C1`, the Potency entry was “inactive”. On to `CCC(C)(C)C1CCC(O)CC1` (stereo not given), for which the Potency entry is “inactive”. `O=C1Nc2cc(Cl)ccc2Oc2ccccc21`: the Potency result was “inactive”. As to `CCOC(=O)CC#N`, the Potency result was “inactive”.

For the compound `Fc1ccc(C(c2ccc(F)cc2)N2CCN(C/C=C/c3ccccc3)CC2)cc1`, the Potency result was “inactive”. For the compound `c1ccccc1`, the Potency entry was “inactive”. For the compound `COC(=O)Nc1nc2ccc(C(=O)c3ccccc3)cc2[nH]1`, the Potency result was “inactive”. As to `FC(F)(F)c1cccc(Cl)c1`, the Potency entry is “inactive”. In the case of `CCCO[Si](OCCC)(OCCC)OCCC`, the Potency result was “inactive”. On to `Oc1ccc(Oc2ccccc2)cc1`, for which the Potency result is “inactive”.

`Clc1ccccn1`: the Potency entry is “inactive”.
